40 compounds from PubChem BioAssay (Tox21) can be followed below.

The source holds several records for some structures; these can differ, active in one and inactive in another. The source made the active and inactive calls. Where a call stands in place of a potency, no number is given. Calls follow the shape of the dose curve; as a rule, active = well fitted inhibition curve with a large enough effect in the repeat runs (not every such curve was filed as active); inconclusive = weak or mixed curves; inactive = flat fitted curve, though single readings scatter.
Potency is read from the fitted curve at half-maximal effect.

For this assay, the target named is Thyrotropin-releasing hormone receptor (Homo sapiens) (UniProt P34981). In words: qHTS assay to identify small molecule antagonists of the thyrotropin-releasing hormone receptor (TRHR) signaling pathway (AID 1346877). The note with it: TRHR-HEK293, TRH-induced calcium fluorescence, antagonist mode; series mostly up to 51.3 µM. The text has this: National Center for Advancing Translational Sciences [NCATS]
Chain of Thyrotropin-releasing hormone receptor (Homo sapiens) (P34981 whole entry, looked up): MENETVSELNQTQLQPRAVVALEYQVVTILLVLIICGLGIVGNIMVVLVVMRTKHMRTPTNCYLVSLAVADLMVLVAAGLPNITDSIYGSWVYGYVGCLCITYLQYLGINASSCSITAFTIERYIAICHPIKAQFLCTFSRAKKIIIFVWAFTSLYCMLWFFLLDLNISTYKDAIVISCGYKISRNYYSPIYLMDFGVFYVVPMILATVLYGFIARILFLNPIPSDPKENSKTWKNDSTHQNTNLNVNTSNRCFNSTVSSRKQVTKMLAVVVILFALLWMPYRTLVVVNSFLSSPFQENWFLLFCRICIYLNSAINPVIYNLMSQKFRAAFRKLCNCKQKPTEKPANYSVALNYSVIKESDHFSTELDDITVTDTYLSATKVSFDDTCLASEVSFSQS
NIH Chemical Genomics Center [NCGC]
U.S. Environmental Protection Agency [EPA]
National Institutes of Environmental Health Sciences [NIEHS]
National Toxicology Program [NTP]
U.S. Food and Drug Administration [FDA]
Thyrotropin-releasing hormone (TRH) receptor (TRHR) is a G-protein-coupled receptor which binds the tripeptide thyrotropin releasing hormone. TRHR is found in the brain and, when bound by TRH, acts (through phospholipase C) to increase intracellular inositol trisphosphate. It plays a crucial role in the anterior pituitary where it controls the synthesis and secretion of thyroid stimulating hormone and prolactin. The TRHR-Hek293 assay is a cell-based assay, and it has the potential to screen G protein-coupled receptors. A compound/drug can either activate (agonist) or suppress (antagonist) GPCRs that can be monitored by levels of intracellular calcium. In this assay, the Tox21 10K compound library was screened to identify potential TRHR antagonists.
Tox21 Assay Protocol Summary:
The TRHR-Hek293 cells were dispensed at 1500cells/4uL/well in 1536-well black-clear bottom plates using a Multidrop dispenser. After the assay plates were incubated at a 37 C/5% CO2 incubator for 18 hours, 4 uL of Dye-Loading Solution was added to each well. The plates were incubated at 37 C for 2 hours. For agonist mode, 23 nL of compounds dissolved in DMSO, positive controls or DMSO only was transferred to the assay plate by a pin tool. The fluorescence intensity in the plates was measured using FDSS 7000EX kinetic plate reader for 3 min at 1 sec intervals. For antagonist mode, 23 nL of compounds dissolved in DMSO, positive controls or DMSO only was transferred to the assay plate by a pin tool. After 5 min incubation at room temperature, 1 uL of TRH was added on the top of the cell/compound mixtures to achieve a final agonist concentration of 1 nM. The fluorescence intensity in the plates was measured using FDSS 7000EX kinetic plate reader for 3 min at 1 sec intervals. Each test compound was measured at 15 concentrations and in triplicates.
With `CSCCC=O`, the Potency result was “inactive”. `COc1ccc(NC(C)=O)cc1N`: the Potency entry was “inactive”. `O=C(O)c1ccccc1C(c1ccc(O)cc1)c1ccc(O)cc1`: the Potency entry was “inactive”. As to `CC1=CCC2CC1C2(C)C` (stereo not given), the Potency entry was “inactive”. Regarding `Cc1cccnc1`, the Potency result is “inactive”. Regarding `O=C(O)c1cc(O)c(O)c(O)c1`, the Potency result was “inactive”. With `COc1ccc(Nc2ccccc2)c(C)c1`, the Potency result was “inactive”. Turning to `O=[N+]([O-])c1ccc(/C=C/c2ccc([N+](=O)[O-])cc2S(=O)(=O)O)c(S(=O)(=O)O)c1`, the Potency result was “inactive”. The value for `CC(=O)CC(=O)Nc1ccccc1C` was “inactive”; that for `O=S1(=O)CC=CC1` was “inactive”. Turning to `C/C=C1/CC2C=CC1C2` (stereo not given), the Potency entry is “inactive”.

Turning to `CCCSc1ccc2nc(NC(=O)OC)[nH]c2c1`, the Potency entry is “inactive”. For the compound `C=C(C)C(=O)O[C@H]1C[C@@H]2CC[C@@]1(C)C2(C)C`, the Potency result was “inactive”.

Turning to `CCCCCCCC(=O)OC`, the Potency result was “inactive”.

`CCC(O)OC(O)CC` (stereo not given): the Potency result was “inactive”. With `OCCOCCN1CCN(C2=Nc3ccccc3Sc3ccccc32)CC1`, the Potency result is “inactive”.

For the compound `CC1=CC(=O)NS(=O)(=O)O1`, the Potency entry is “inactive”.

Consider `CC[C@H](C)C(=O)O[C@H]1C[C@@H](C)C=C2C=C[C@H](C)[C@H](CC[C@@H]3C[C@@H](O)CC(=O)O3)[C@H]21`, for which the Potency is 38.5 µM (active) and inactive.

As to `Fc1ccc(Br)cc1`, the Potency entry is “inactive”. For `CCCCCCCCCCCCCCO`, the Potency result was “inactive”. `CC1CCC(C(C)C)C(O)C1` (stereo not given): the Potency entry is “inactive”.

For `CCc1ccc(CCOc2ccc(CC3SC(=O)NC3=O)cc2)nc1` (stereo not given), the Potency result was “inactive”. `O=C=NCCCCCCN=C=O`: the Potency entry was “inactive”. Turning to `Cc1ccc2oc(=O)ccc2c1`, the Potency result is “inactive”. Consider `CC(=O)c1ccccc1`, for which the Potency entry is “inactive”. On to `CC(=O)Nc1ccccc1`, for which the Potency entry is “inactive”. Regarding `c1c[nH]cn1`, the Potency result was “inactive”. As to `CC(C)(C)[C@@H](O)[C@@H](Cc1ccc(Cl)cc1)n1cncn1`, the Potency entry is “inactive”. The value for `O=S(=O)(O)c1ccc2ccccc2c1` was “inactive”. The value for `c1ccc2c(c1)ccc1ccccc12` was “inactive”. For the compound `C#CCN(C)Cc1ccccc1`, the Potency result is “inactive”. Consider `Cc1occc(=O)c1O`, for which the Potency result was “inactive”.

Turning to `CCCCCCCCCCCCS`, the Potency entry is “inactive”. For the compound `CCCCCCCCCCCCc1ccccc1`, the Potency result is “inactive”. In the case of `Nc1cc([N+](=O)[O-])ccc1O`, the Potency entry is “inactive”. Turning to `O=C(O)c1ccc(C(=O)O)cc1`, the Potency entry was “inactive”. Next, `CC(=O)OCC(=O)[C@@]12N=C(C)O[C@@H]1C[C@H]1[C@@H]3CCC4=CC(=O)C=C[C@]4(C)[C@H]3[C@@H](O)C[C@@]12C`: “inactive”; `Nc1ccccc1[N+](=O)[O-]`: “inactive”. The value for `CCCCCC1=CCCC1=O` was “inactive”; that for `CCN(CC)c1ccc(C(=O)c2ccccc2C(=O)O)c(O)c1` was “inactive”.
